Source: PubChem BioAssay
Shown are actives, neighbours in structure and some others; about 4.5% of the full set was active somewhere.
Mdm2-MdmX inh = inhibitors of human Mdm2-MdmX association, primary screen, cell-based, luminescence, split luciferase, SaOS-2, uHTS. hit rate 3% among 330,000. Protein Mdm4 (Homo sapiens) + E3 ubiquitin-protein ligase Mdm2 (Homo sapiens), …. AID 485346, 2010. inhibition, % at 8 µM. SaOS-2 split-luciferase Mdm2/MdmX complementation;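 active means inhibition of at least 50% at 8 µM in the primary screen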
Target sequence (O15151 whole entry, looked up): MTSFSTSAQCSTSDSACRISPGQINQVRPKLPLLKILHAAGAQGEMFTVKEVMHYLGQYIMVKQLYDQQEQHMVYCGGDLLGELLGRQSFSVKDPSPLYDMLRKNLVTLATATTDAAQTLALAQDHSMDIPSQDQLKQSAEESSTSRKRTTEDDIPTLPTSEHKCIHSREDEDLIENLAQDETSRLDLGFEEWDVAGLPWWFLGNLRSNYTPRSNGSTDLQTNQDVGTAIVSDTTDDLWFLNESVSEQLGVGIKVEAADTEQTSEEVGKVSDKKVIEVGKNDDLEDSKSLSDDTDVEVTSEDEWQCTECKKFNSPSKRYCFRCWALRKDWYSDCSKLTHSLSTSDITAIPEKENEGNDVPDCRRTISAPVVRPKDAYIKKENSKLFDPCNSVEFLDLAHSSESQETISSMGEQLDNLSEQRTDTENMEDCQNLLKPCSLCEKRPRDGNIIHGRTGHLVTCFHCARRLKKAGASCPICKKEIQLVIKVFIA
Target sequence (Q00987 whole entry, looked up): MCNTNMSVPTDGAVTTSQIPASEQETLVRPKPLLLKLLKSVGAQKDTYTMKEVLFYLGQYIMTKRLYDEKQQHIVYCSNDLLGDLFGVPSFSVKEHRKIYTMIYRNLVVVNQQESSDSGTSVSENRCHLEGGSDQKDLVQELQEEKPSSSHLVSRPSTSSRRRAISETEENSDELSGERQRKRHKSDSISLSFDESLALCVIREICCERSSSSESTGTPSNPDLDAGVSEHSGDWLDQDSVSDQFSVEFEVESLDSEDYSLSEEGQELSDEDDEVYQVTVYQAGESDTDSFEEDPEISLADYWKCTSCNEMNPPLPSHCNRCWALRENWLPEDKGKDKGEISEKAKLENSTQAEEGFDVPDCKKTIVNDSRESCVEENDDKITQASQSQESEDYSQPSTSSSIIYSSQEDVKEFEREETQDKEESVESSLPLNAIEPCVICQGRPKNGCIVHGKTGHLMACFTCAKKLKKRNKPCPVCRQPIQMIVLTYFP
Jurkat NFkB inh = inhibitors of induced NF-kB luciferase reporter, primary screen, TCR NF-kB activation inhibitor project, cell-based, luminescence, uHTS. hit rate 0.53% among 330,000. Jurkat, PMA/ionomycin-induced NF-kB luciferase reporter. AID 435003, 2010. inhibition, % at 4 µM; in the data active means inhibition above about 50%
CSC inhib = cancer stem cell viability inhibitors, primary screen, luminescence | cancer stem cell-like cells viability | inhibition, % at 7.5 µM | hit rate 1.1% among 300,000 | AID 2717, 2010; in the data active means inhibition above about 75%; inconclusive means no clear call, values can overlap the other calls; tested in HMLE shEcad cells
Gli-Sufu antag = Gli-Sufu pathway antagonists, primary screen, luciferase luminescence, Sufu-KO-LIGHT cells, uHTS; hit rate 0.74% among 340,000; inhibition, % at 5 µM; AID 588413, 2011; Sufu-KO-LIGHT fibroblasts, Gli luciferase reporter luminescence;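 active means inhibition above about 55%, limit read from the data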;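 further: 0% = DMSO-treated cells and 100% = wells with medium but no cells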
697 NFkB inh = inhibitors of PMA/ionomycin-induced NF-kB reporter, 697 cells, primary screen, B-cell NF-kB inhibitor project, cell-based, luminescence, uHTS | inhibition, % at 4 µM | hit rate 0.33% among 330,000 | 697 B-cell NF-kB luciferase reporter, 16 h; in the data active means inhibition above about 35%
aSyn 5UTR inh = MLPCN primary screen, SNCA 5' untranslated region; alpha-synuclein 5'UTR reporter, inhibitor activity; inhibition, % (tested at 7.5 µM); hit rate 0.82% among 300,000; AID 1813, 2009; in the data active means inhibition above about 60%; inconclusive means no clear call, values can overlap the other calls;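 further: H4 neuroglioblastoma cells stably carrying SNCA 5'UTR luciferase fusion; 0% = DMSO wells and 100% = positive control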
Mdm2 MdmX conf = Mdm2-MdmX complex disruptors, retested hits, confirmation, luminescence, single concentration. inhibition, % at 8 µM. Mdm2-MdmX binding, luminescent assay. AID 489028, 2010. shares compounds with Mdm2-MdmX inh. hit rate 55% among 10,000; in the data active means inhibition above about 40%
Full FLuc ctr = full-length luciferase signal inhibition, confirmation, counter-screen for Mdm2/MdmX interaction inhibitor project, cell-based, single concentration, SaOS-2. shares compounds with Mdm2-MdmX inh. SaOS-2 full-length luciferase counterscreen, luminescence. inhibition, % at 8 µM. hit rate 77% among 6,200. AID 504607, 2011;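 active means mean inhibition at 8 µM reaching about 37%, which flags the compound as non-specific, limit read from the data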;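 further: p53-null SaOS-2 cells with luciferase driven by a doxycycline-inducible promoter; compound on cells about two nights before reading with doxycycline added after day one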
Starred values were filed as active, the others as inactive; ? = inconclusive; . = no result given.

SMILES	Mdm2-MdmX inh	Jurkat NFkB inh	CSC inhib	Gli-Sufu antag	697 NFkB inh	aSyn 5UTR inh	Mdm2 MdmX conf	Full FLuc ctr
O=C(CN1C(=O)c2ccccc2S1(=O)=O)Nc1ncc(Cl)cc1Cl	84*	14	-8	48	25	.	70*	64*
O=C(NC1CCCCC1)C(c1cccnc1)N(C(=O)CCl)c1cccc(Cl)c1 (centres undefined)	100*	-29	31	0	-145	-81	100*	53*
CCCCCCCC(=O)Nc1ccc(C(=O)N/N=C/c2cccc([N+](=O)[O-])c2)cc1	88*	1	14	-16	-6	76*	19	.
O=C(CCCSCCCC(=O)NN=Cc1ccccc1)NN=Cc1ccccc1	.	.	.	-4	.	.	.	.
CN1CCN(c2ccc(Cl)cc2NC(=O)c2ccc(S(=O)(=O)N3CCCCCC3)cc2)CC1	67*	-6	30	8	-1	41	39	72*
Cc1ccccc1C(=O)N1CCC(C(=O)N2CCCc3ccccc32)CC1	18	-21	-20	-2	4	.	.	.
CC(=O)c1cnc2nc(SCc3ccc(Cl)cc3)nn2c1C	1	-8	-12	-23	3	23	.	.
Cc1sc2ncnc(N3CCC(C(=O)Nc4ccccc4C(C)(C)C)CC3)c2c1C	51*	21	-5	28	-31	-4	60*	28
CCc1cccc(C)c1NC(=O)COC(=O)c1cc([N+](=O)[O-])ccc1N1CCOCC1	6	16	.	3	28	-1	.	.
Nc1[nH]n2c(=O)c3c(nc2c1N=Nc1ccc(Cl)cc1)CCCC3	53*	-2	41	0	18	-17	26	.
COc1ccc(CCNc2cc(C)[nH]c(=O)c2)cc1OC	-18	-7	-14	7	-15	26	.	.
CCCCn1c(SCC(=O)N2c3ccccc3Sc3ccccc32)nc2c1c(=O)n(C)c(=O)n2C	59*	-10	3	9	-28	41	20	.
COc1ccc(-c2oc3ccccc3c(=O)c2OC(C)=O)cc1	73*	-41	27	-4	4	-174	83*	51*
COc1ccc2c(c1)CCc1c(C(=O)N3CCOCC3)noc1-2	-46	-78	3	-75	-55	-162	.	.
O=C(Nc1ccc(-c2nc3cccnc3s2)cc1)c1ccc(Cl)nc1	-46	-88	13	-40	-144	-151	.	.
CCOc1cc(/C=C(/C#N)C(=O)Nc2ccc(O)cc2)cc(Br)c1O	70*	32	47	5	4	84*	63*	86*
C/C(=N\OCC(=O)OCC(=O)NC(=O)c1ccc(OC(F)F)cc1)c1ccc2c(c1)OCO2	14	3	6	-3	3	-15	.	.
COC(=O)c1sc(N)c(C(=O)OC)c1CSc1nnc(-c2ccccc2Cl)n1C	11	13	-2	3	28	12	.	.
CC1CC(C)CN(S(=O)(=O)c2ccc(F)c(C(=O)Nc3ccc(Cl)cc3F)c2)C1 (centres undefined)	52*	-6	.	-8	13	-1	12	.
C=CC[C@]12CC=CC(=O)[C@@]1(O)O[C@H](c1ccc(OC)c(OC)c1)[C@H]2C	50*	20	39	1	-47	-94	30	.
COc1ccc(-n2nc(C(=O)NCC(=O)Nc3cc(OC)c(OC)c(OC)c3)c3ccccc3c2=O)cc1Cl	70*	44	38	29	21	38	73*	81*
CCC(C)(C)C1CCc2[nH]nc(C(=O)NCCNC(=O)OC(C)(C)C)c2C1 (centres undefined)	26	-25	.	6	-39	.	.	.
Cc1cccc(CN2C(=O)c3ccccc3Sc3ccc(C(=O)NCCCN4CCOCC4)cc32)c1	18	2	-1	11	19	-11	.	.
COc1cc(NC(=O)C(C)Oc2ccccc2)c(OC)cc1NC(=O)c1ccccc1 (centres undefined)	9	-15	-5	9	-17	18	.	.
N=c1c2ccccc2nc2n1CCCCCCCCCCC2	59*	22	36	25	-60	2	24	.
SMILES	Mdm2-MdmX inh	Jurkat NFkB inh	CSC inhib	Gli-Sufu antag	697 NFkB inh	aSyn 5UTR inh	Mdm2 MdmX conf	Full FLuc ctr
Cc1cccc(/C=C/c2onc(C)c2S(=O)(=O)N2CCC(C(=O)N3CCC(C)CC3)CC2)c1	52*	-6	-18	9	-32	20	11	.
C[C@H]1CCC[C@]2(C)C[C@H]3OC(=O)C(CN4CCCCCC4)[C@H]3C=C12 (some centres undefined)	73*	24	16	-4	18	-25	48*	14
COc1ccc(NC(=O)CCn2c(=S)[nH]c3ccccc3c2=O)cc1OC	6	3	-9	-5	12	4	.	.
O=C(COC(=O)c1c2c(nc3ccccc13)/C(=C/c1cccc([N+](=O)[O-])c1)CCC2)NC1CCS(=O)(=O)C1 (centres undefined)	71*	-9	67	11	-43	5	31	.
COc1ccc(OC)c(-c2nnc3n2N=C(c2ccc(OC)c(OC4CCOC4)c2)CS3)c1 (centres undefined)	68*	19	44	38	8	.	63*	93*
NS(=O)(=O)c1ccc(CCNC(=O)c2ccc(C#CC3(O)CCCCC3)cc2)cc1	70*	19	48	-8	16	-21	68*	72*
CCOC(=O)C(C)(C)N(Cc1ccc(Cl)cc1)S(=O)(=O)c1ccc(Cl)c([N+](=O)[O-])c1	95*	0	109*	.	4	-27	81*	50*
CCN(CC)CCCN(C(=O)c1ccc(OC)cc1)c1nc(-c2ccc(OC)cc2)cs1	50*	-30	18	36	-42	-13	40*	58*
COc1ccc(Nc2ccc([N+](=O)[O-])cc2[N+](=O)[O-])cc1	10	3	9	0	26	19	.	.
CN[C@H]1CC[C@@H](c2ccc(Cl)c(Cl)c2)c2ccccc21	69*	.	.	5	.	.	16	.
O=C(NC(NC(=S)Nc1ccc(Cl)c(Cl)c1)C(Cl)(Cl)Cl)c1ccco1 (centres undefined)	59*	17	66	16	9	-6	40	74*
O=C(CSc1nc2ccc(NC(=O)CSc3nnnn3Cc3ccccc3)cc2s1)Nc1ccccc1	50*	-7	-10	1	-5	-18	15	.
Cc1ccc(NC(=S)N(C)C(c2ccccc2)c2ccccc2)cc1C	59*	-19	28	-4	-3	-19	25	.
O=C(Nc1nnc(CC2=CCCCC2)s1)c1cccs1	-22	-35	-1	-22	-71	-93	.	.
COc1ccccc1-c1oc2ccccc2c1C#CC1(N)CCCCC1	74*	13	130*	-1	20	.	34	.
